SARS PLpro yeast: SARS-CoV PLP inhibition in yeast | S. cerevisiae expressing SARS-CoV PLpro, growth rescue | Potency, µM (series often up to 32.9 µM), for the others: at the highest dose activity, positive = growth rescue, most hits filed as activators | actives 0.19% (n = 330,000); calls by dose curve; also: 0% is about no effect; nearly all actives have a fitted effect of over 55% in size
Pf growth 48h: inhibits P. falciparum growth in the first generation, 48 h | P. falciparum luciferase growth in erythrocytes, 48 h | Potency, µM (doses to about 28.7 µM), without a hit: at the highest dose activity change, negative = inhibition, usual class: inhibitors | actives 5.9% (n = 310,000); also: % is scaled to controls: 0 for no effect and ±100 for the full control effect
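Firefly luciferase activity from engineered P. falciparum reports growth; inhibitors lower the luminescent signal. Cultures contained 2% hematocrit erythrocytes at 0.1% final parasitemia.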
Pf growth 96h: P. falciparum growth inhibition at 96 hours; P. falciparum luciferase reporter growth, 96 h; AID 504834; Potency, µM (series often up to 28.7 µM), inactives show top-dose activity change, negative = inhibition, usual class: inhibitors; actives 6.9% (n = 320,000); also: % is scaled to controls: 0 for no effect and ±100 for the full control effect
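96 h incubation, 37 C, 5% CO2, of luciferase-reporter P. falciparum-infected RBCs (2% hematocrit, 0.05% parasitemia final) with test compounds; endpoint luminescence.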
HCV inh: HCV inhibition; Huh7.5.1 HCVcc-Cre infection, luciferase reporter, 44 h; Potency, µM (titrated, usually from 41.8 µM), for inactives: at the top dose activity change, negative = inhibition, usual class: inhibitors; actives 3.4% (n = 340,000); also: % is scaled to controls: 0 for no effect and ±100 for the full control effect
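After 44 h co-culture of compound, cells and HCVcc-Cre (~0.5 moi), substrate is added for 15 min at room temperature and luciferase measured over 15 sec. Cells were seeded at 1,000/well and pre-cultured 4 h.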
NS1 inh: inhibitors of influenza NS1 protein function | Potency, µM (top dose mostly 46.1 µM), for the others: at the highest dose activity, positive = more growth | actives 0.4% (n = 270,000) | AID 2326; calls by dose curve; also: actives are rising curves; nearly all actives have a fitted effect of over 50% in size
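S. cerevisiae expressing influenza A NS1, grown in glucose, washed, then diluted 1:100 into pH 6.0 -URA galactose medium with 23 nl compound. Growth recovery read as OD600; NS1-free strain serves as control.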
AMA1 RON2 block: inhibitors of Plasmodium falciparum AMA1-RON2 interaction | Potency, µM (doses to about 58.2 µM), without a hit: at the top dose activity change, negative = inhibition, usual class: inhibitors | AlphaScreen AMA1-biotinylated RON2 peptide binding | actives 0.2% (n = 360,000) | AID 720542;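 also: 0% = vehicle wells and -100% = peptide control; nearly all actives have a fitted effect of over 45% in size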
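AMA1 (3D7) with his tag at 25 nM final met compounds first, then biotinylated RON2 peptide at 25 nM; detection used donor plus acceptor beads, 10 µg/mL apiece, read by AlphaScreen after 30 min at room temperature.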
Starred values were filed as active, the others as inactive; ? = inconclusive; / = no result given; [ ] = dose if it differs, or a comment. Shown are actives, neighbours in structure and some others; about 12% of the full set was active somewhere. Unless noted, calls follow the shape of the dose curve; as a rule, active = well fitted curve in the direction sought with a large enough effect; inconclusive = small, poorly fitted or top-dose-only effect, or another doubt; inactive = no such curve, though single readings can be large; an effect the other way counts as inactive or inconclusive. Potency is read from the fitted curve at half-maximal effect.

SMILES | SARS PLpro yeast | Pf growth 48h | Pf growth 96h | HCV inh | NS1 inh | AMA1 RON2 block
CCC1(c2ccccc2)NC(=O)N(CC(=O)N(CC(=O)Nc2ccccc2C(F)(F)F)Cc2ccco2)C1=O (stereo not given) | -0.8% | ? | ? | -1.0% | / | 3.5%
Cc1cc[n+](-c2ccccc2)c2ccccc12 | -6.8% | 11.7µM* | 1.65µM* | ? | / | -1.0%
CC12CCCCC1(O)[N+](=O)C1=C(CCCC1)N2[O-] (stereo not given) | -11.1% | 10.2% | 4.15µM* | 26.5% | 2.8% | -7.6%
CS(=O)(=O)N1CCC(C(=O)Nc2cc(Cl)ccc2Cl)CC1 | 0.3% | -81.9% | -23.8% | 4.9% | 1.9% | 3.6%
Nc1ccc(S(=O)(=O)N2CCC(Cc3ccccc3)CC2)cc1 | 10.0% | / | 0.0% | 14.7% | -3.6% | -9.0%
O=C1CCC([N+](=O)[O-])C(c2cc(Br)ccc2F)N1 (stereo not given) | 2.4% | 25.2% | 10.5% | 6.8% | 0.8% | 17.5%
COc1ccc(CCNc2nc(-c3ccncc3)cs2)cc1OC | -5.2% | -16.1% | ? | -22.8% | -33.0% | -22.3%
CC1CCN(c2ccc3nnc(CCC(=O)N4CCCCC4)n3n2)CC1 | 8.8% | -0.6% | ? | 9.6% | 5.6% | -1.5%
O=C(NC(=S)NCCC1=CCCCC1)c1cncc(Br)c1 | 12.6µM* | 7.7% | 13.6% | -1.7% | 13.7% | 44.5%
CCOc1ccc(CCNC(=O)c2ccc(S(=O)(=O)N3CCCC3)cc2)cc1OCC | -1.3% | 11.7µM* | ? | ? | / | -1.8%
CC1Nc2ncnc(N3CCc4ccccc4C3)c2N(Cc2ccc(Cl)cc2)C1=O (stereo not given) | 1.8% | 13.1µM* | 5.22µM* | 3.1% | / | 11.7%
O=c1oc2ccccc2c(NC2CCCCC2)c1NS(=O)(=O)c1ccc(Br)cc1 | 0.0% | 12.8% | 10.4µM* | -3.8% | 8.0% | -5.5%
O=C(C[n+]1ccc2ccccc2c1)Nc1cc(C(F)(F)F)ccc1Cl | -15.2% | 1.31µM* | ? | ? | 0.8% | 19.9%
CO/N=C/CC(=O)c1ccc([N+](=O)[O-])c(CS(=O)(=O)c2ccc(Cl)cc2)c1 | 0.9% | 14.7µM* | ? | ? | ? | 2.4%
CC1CCCCN1C(=O)COC(=O)/C=C/c1ccc2ccccc2n1 (stereo not given) | 0.5% | -5.0% | ? | -23.3% | / | -2.5%
O=C(O)/C=C\C(=O)Nc1ncn[nH]1 | / | / | / | / | 1.1% | /
COc1ccccc1C(=O)C1CCCN(C(=O)c2ccco2)C1 (stereo not given) | 1.7% | 18.6% | ? | 0.6% | -0.7% | 3.9%
CCn1c(O)c(N=Nc2ccc3ccccc3n2)c2ccccc21 | 0.4% | 62.9% | 96.8% | ? | -4.9% | 0.0%
CCOc1ccc(CCNC(=O)C2=C(C)C(=O)OC23CCC(C)CC3)cc1 (stereo not given) | 3.2% | -3.5% | 10.4µM* | -14.9%[8.37 µM] | -13.8% | -3.6%
COc1ccc(OC)c(CCNC(=O)CS(=O)(=O)Cc2nc(-c3ccc(C)cc3)oc2C)c1 | 2.1% | 9.0% | 53.4% | 3.55µM* | ? | -2.5%
COc1cccc(OCC(=O)Nc2ccccc2C(=O)Nc2ccc(C(=O)O)cc2)c1 | 3.2% | ? | -14.7% | 12.2% | -0.2% | 0.0%
CN(C)Cc1nc2ccccc2c(=O)n1Cc1nc(C(C)(C)C)cs1 | 7.4% | 13.1µM* | -18.2% | ? | -9.0% | 3.2%
O=C1C=C(c2ccc3[nH]ccc3c2)C[C@@H](c2ccc(Cl)cc2)C1 | -3.5% | 2.62µM* | 4.65µM* | ? | / | 0.0%
O=C1CCc2cc(S(=O)(=O)Nc3ccccc3F)cc3c2N1CCC3 | -1.5% | 1.8% | 53.5% | 10.7% | / | -0.5%
O=C(Nc1cccc(S(=O)(=O)N2CCCCCC2)c1)C1CCC1 | 2.8% | ? | 13.1µM* | -18.8% | / | -8.4%
CCc1nccn1CCC(=O)N1CCc2c([nH]c3ccccc23)C1CC(C)C (stereo not given) | 1.7% | ? | ? | -11.3% | 2.8% | -15.4%

High-throughput results: PubChem BioAssay, National Center for Advancing Translational Sciences (NCATS)
